According to PubChem BioAssay AID1159580 (chemical genetic matrix, 2015):
Hit rate of the full screen: of about 5,500 compounds, about 2,000 (36%) were called active. Not shown: some 18% with an inconclusive outcome. No stated cut-off is given here; in the data, active means normalized growth mostly below about 0.91 (no sharp cut-off); inconclusive means no clear call, values can overlap the other calls; inactive means mostly above about 0.92. Some of the results follow.

Test: chemical genetic growth profiling, strain panel (AID 1159580);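 further: tested at 20 µM; growth read once vehicle control cultures reached saturation at 30 °C; 1 = growth at the plate median or of vehicle wells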
Conditions: growth OD

Measured: normalized growth

CC1(C)S[C@@H]2[C@H](NC(=O)[C@H](N)c3ccccc3)C(=O)N2[C@H]1C(=O)O
inactive: S. cerevisiae deletion strains, locus YJR043C, strain POL32, stronger effect = lower value 1 | S. cerevisiae deletion strains, locus YJR066W, strain TOR1, stronger effect = lower value 0.981 | S. cerevisiae deletion strains, locus YKL009W, strain mrt4, stronger effect = lower value 1.01 | S. cerevisiae deletion strains, locus YKL068W, stronger effect = lower value 1 | S. cerevisiae deletion strains, locus YKL085W, strain MDH1 (second series), stronger effect = lower value 1.01 | S. cerevisiae deletion strains, locus YKL085W, strain MDH1, stronger effect = lower value 1.01 | S. cerevisiae deletion strains, locus YKL160W, strain elf1, stronger effect = lower value 0.93 | S. cerevisiae deletion strains, locus YKL190W, strain CNB1, stronger effect = lower value 1.01 | S. cerevisiae deletion strains, locus YKR001C, strain vps1, stronger effect = lower value 0.991 | S. cerevisiae deletion strains, locus YKR026C, strain gcn3, stronger effect = lower value 0.972 | S. cerevisiae deletion strains, locus YKR091W, strain srl3, stronger effect = lower value 0.962 | S. cerevisiae deletion strains, locus YLL001W, strain dnm1, stronger effect = lower value 1 | S. cerevisiae deletion strains, locus YLL026W, stronger effect = lower value 0.966 | S. cerevisiae deletion strains, locus YLL041C, strain sdh2, stronger effect = lower value 0.976 | S. cerevisiae deletion strains, locus YLR027C, strain aat2, stronger effect = lower value 0.983 | S. cerevisiae deletion strains, locus YLR039C, strain RIC1, stronger effect = lower value 0.993 | S. cerevisiae deletion strains, locus YLR058C, strain SHM2, stronger effect = lower value 1.01 | S. cerevisiae deletion strains, locus YLR102C, strain apc9, stronger effect = lower value 0.997 | S. cerevisiae deletion strains, locus YLR113W, strain HOG1, stronger effect = lower value 1.04 | S. cerevisiae deletion strains, locus YLR221C, strain rsa3, stronger effect = lower value 1.02 | S. cerevisiae deletion strains, locus YLR258W, strain gsy2, stronger effect = lower value 0.981 | S. cerevisiae deletion strains, locus YLR262C, strain YPT6 (second series), stronger effect = lower value 0.983 | S. cerevisiae deletion strains, locus YLR262C, strain YPT6, stronger effect = lower value 1.08 | S. cerevisiae deletion strains, locus YLR268W, strain sec22, stronger effect = lower value 1.01 | S. cerevisiae deletion strains, locus YLR320W, strain mms22, stronger effect = lower value 1 | S. cerevisiae deletion strains, locus YLR330W, strain CHS5, stronger effect = lower value 1.01 | S. cerevisiae deletion strains, locus YLR342W, strain FKS1 (second series), stronger effect = lower value 1.01 | S. cerevisiae deletion strains, locus YLR342W, strain FKS1, stronger effect = lower value 0.985 | S. cerevisiae deletion strains, locus YLR357W, strain rsc2, stronger effect = lower value 0.928 | S. cerevisiae deletion strains, locus YLR370C, strain arc18, stronger effect = lower value 0.951 | S. cerevisiae deletion strains, locus YLR371W, strain rom2, stronger effect = lower value 1 | S. cerevisiae deletion strains, locus YLR384C, strain iki3, stronger effect = lower value 0.97 | S. cerevisiae deletion strains, locus YLR418C, strain cdc73, stronger effect = lower value 0.998 | S. cerevisiae deletion strains, locus YML016C, strain PPZ1, stronger effect = lower value 1.01 | S. cerevisiae deletion strains, locus YML032C, strain rad52, stronger effect = lower value 0.994 | S. cerevisiae deletion strains, locus YML120C, strain ndi1, stronger effect = lower value 0.995 | S. cerevisiae deletion strains, locus YML124C, strain tub3, stronger effect = lower value 1 | S. cerevisiae deletion strains, locus YMR058W, strain fet3, stronger effect = lower value 0.968 | S. cerevisiae deletion strains, locus YMR078C, strain ctf18, stronger effect = lower value 1.01 | S. cerevisiae deletion strains, locus YMR125W, strain sto1, stronger effect = lower value 0.964 | S. cerevisiae deletion strains, locus YMR129W, stronger effect = lower value 0.967 | S. cerevisiae deletion strains, locus YMR205C, strain PFK2, stronger effect = lower value 0.993 | S. cerevisiae deletion strains, locus YMR223W, strain ubp8, stronger effect = lower value 1.01 | S. cerevisiae deletion strains, locus YMR231W, strain pep5, stronger effect = lower value 0.985 | S. cerevisiae deletion strains, locus YMR307W, strain GAS1, stronger effect = lower value 0.926 | S. cerevisiae deletion strains, locus YNL067W, strain RPL9B, stronger effect = lower value 1.02 | S. cerevisiae deletion strains, locus YNL071W, strain lat1, stronger effect = lower value 0.977 | S. cerevisiae deletion strains, locus YNL128W, strain TEP1, stronger effect = lower value 1.03 | S. cerevisiae deletion strains, locus YNL183C, strain NPR1, stronger effect = lower value 0.975 | S. cerevisiae deletion strains, locus YNL209W, strain ssb2, stronger effect = lower value 0.956 | S. cerevisiae deletion strains, locus YNL233W, strain BNI4, stronger effect = lower value 1.01 | S. cerevisiae deletion strains, locus YNL248C, strain rpa49, stronger effect = lower value 0.907 | S. cerevisiae deletion strains, locus YNL250W, strain rad50, stronger effect = lower value 0.998 | S. cerevisiae deletion strains, locus YNL271C, strain bni1, stronger effect = lower value 1.03 | S. cerevisiae deletion strains, locus YNL298W, strain CLA4, stronger effect = lower value 1.01 | S. cerevisiae deletion strains, locus YNL307C, strain MCK1, stronger effect = lower value 1 | S. cerevisiae deletion strains, locus YNL322C, strain KRE1 (second series), stronger effect = lower value 0.97 | S. cerevisiae deletion strains, locus YNR049C, strain mso1, stronger effect = lower value 0.946 | S. cerevisiae deletion strains, locus YNR052C, strain pop2, stronger effect = lower value 1 | S. cerevisiae deletion strains, locus YOL006C, strain TOP1, stronger effect = lower value 1.04 | S. cerevisiae deletion strains, locus YOL012C, strain htz1 0.815 | S. cerevisiae deletion strains, locus YOL147C, strain pex11, stronger effect = lower value 1.01 | S. cerevisiae deletion strains, locus YOR001W, strain rrp6, stronger effect = lower value 1 | S. cerevisiae deletion strains, locus YOR061W, strain CKA2, stronger effect = lower value 1.02 | S. cerevisiae deletion strains, locus YOR069W, strain VPS5, stronger effect = lower value 1.01 | S. cerevisiae deletion strains, locus YOR070C, strain gyp1, stronger effect = lower value 0.981 | S. cerevisiae deletion strains, locus YOR080W, strain dia2, stronger effect = lower value 0.959 | S. cerevisiae deletion strains, locus YOR083W, strain WHI5, stronger effect = lower value 0.917 | S. cerevisiae deletion strains, locus YOR106W, strain vam3, stronger effect = lower value 0.914 | S. cerevisiae deletion strains, locus YOR136W, strain idh2, stronger effect = lower value 0.995 | S. cerevisiae deletion strains, locus YOR144C, strain elg1, stronger effect = lower value 0.998 | S. cerevisiae deletion strains, locus YOR184W, strain ser1, stronger effect = lower value 0.999 | S. cerevisiae deletion strains, locus YOR231W, strain MKK1, stronger effect = lower value 1.02 | S. cerevisiae deletion strains, locus YOR265W, strain rbl2, stronger effect = lower value 0.962 | S. cerevisiae deletion strains, locus YOR270C, strain vph1, stronger effect = lower value 0.951 | S. cerevisiae deletion strains, locus YOR290C, strain snf2, stronger effect = lower value 0.92 | S. cerevisiae deletion strains, locus YOR316C, strain cot1, stronger effect = lower value 1 | S. cerevisiae deletion strains, locus YPL051W, strain arl3, stronger effect = lower value 0.947 | S. cerevisiae deletion strains, locus YPL055C, strain LGE1, stronger effect = lower value 1.02 | S. cerevisiae deletion strains, locus YPL078C, strain atp4, stronger effect = lower value 0.953 | S. cerevisiae deletion strains, locus YPL106C, strain sse1, stronger effect = lower value 0.976 | S. cerevisiae deletion strains, locus YPL240C, strain hsp82, stronger effect = lower value 0.974 | S. cerevisiae deletion strains, locus YPL256C, strain CLN2, stronger effect = lower value 1.05 | S. cerevisiae deletion strains, locus YPR119W, strain clb2, stronger effect = lower value 1.01 | S. cerevisiae deletion strains, locus YPR141C, strain kar3, stronger effect = lower value 1 | S. cerevisiae deletion strains, locus YPR163C, strain tif3, stronger effect = lower value 0.999 | S. cerevisiae deletion strains, locus YPR167C, strain met16, stronger effect = lower value 1.02 | S. cerevisiae deletion strains, strain wtn01, stronger effect = lower value 1.01 | S. cerevisiae strains, strain wild type, stronger effect = lower value 1.02
